# PubChem BioAssay (NCI)
# This is part of a sample that, as a whole, favours compounds with a hit. Of some 79,000 tested, about 15% had one in any assay. Unmarked numbers belong to inactive results. Active and inactive are the calls of the source. No stated cut-off is given here; in the data, active means growth inhibition above about 70%; inactive means the rest.
# Columns and labels:
# [1] = NCI Yeast Anticancer Drug Screen. Data for the rad52 strain (AID 147);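 further: 0% = growth of vehicle-treated control cultures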; conditions: S. cerevisiae rad52 mutant growth inhibition, hits give high values
# Summary of the method: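 Measured: yeast growth inhibition. System: strain with a defined DNA damage repair alteration. Reference: vehicle-treated control cultures.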
# [2] = NCI Yeast Anticancer Drug Screen. Data for the wt1 strain (AID 149);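 further: 0% = growth of vehicle-treated wt1 cultures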; conditions: S. cerevisiae wt1 strain (SPY 50644) growth inhibition, hits give high values
# Summary of the method: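 wt1 strain grown with compound or vehicle; inhibition taken from the growth difference.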
# [3] = NCI Yeast Anticancer Drug Screen. Data for the rad50EPP+ strain (AID 151);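 further: 0% = growth of vehicle-treated control cultures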; conditions: S. cerevisiae rad50 mutant strain, hits give high values
# Summary of the method: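 One strain with a rad50 alteration (rad50EPP+) was compound-treated, its growth then compared to that of vehicle controls.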
# [4] = NCI Yeast Anticancer Drug Screen. Data for the mgt1 strain (AID 153); conditions: S. cerevisiae mgt1 mutant growth inhibition, hits give high values
# Summary of the method: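 After exposure of the mgt1 yeast mutant to compound, growth was measured and reported as inhibition compared with vehicle controls.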
# [5] = NCI Yeast Anticancer Drug Screen. Data for the rad50 strain (AID 155);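 further: 0% = growth of vehicle-only cultures of the same strain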; conditions: S. cerevisiae rad50 strain growth inhibition, hits give high values
# Summary of the method: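 DNA repair mutant yeast, compound exposure, growth read-out; inhibition is taken relative to vehicle.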
# [6] = NCI Yeast Anticancer Drug Screen. Data for the mec2-1 strain (AID 157); conditions: S. cerevisiae mec2-1 strain, hits give high values
# Summary of the method: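 Test agents were screened against the mec2-1 yeast strain, with defined DNA repair or cell cycle alteration. Growth was scored as inhibition against vehicle-only controls.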
# [7] = NCI Yeast Anticancer Drug Screen. Data for the rad14 strain (AID 159);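 further: 0% = growth of vehicle-treated control cultures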; conditions: S. cerevisiae rad14 strain growth inhibition, hits give high values
# Summary of the method: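 DNA repair-defective yeast, compound-exposed; % growth inhibition derived by comparison with vehicle-treated controls.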
# [8] = NCI Yeast Anticancer Drug Screen. Data for the sgs1 mgt1 strain (AID 161);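 further: 0% = growth of cultures given vehicle only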; conditions: S. cerevisiae sgs1 mgt1 strain, hits give high values
# Summary of the method: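 Mutant yeast exposed to compound; growth scored against vehicle-only wells.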
# [9] = NCI Yeast Anticancer Drug Screen. Data for the CLN2oe strain (AID 163);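 further: 0% = growth of vehicle-only control cultures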; conditions: S. cerevisiae CLN2oe strain, hits give high values
# Summary of the method: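 Here, growth inhibition in a cell-cycle-altered yeast strain after compound exposure was quantified against vehicle control growth.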
# [10] = NCI Yeast Anticancer Drug Screen. Data for the cln2 rad14 strain (AID 165);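 further: 0% = growth equal to vehicle treated cultures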; conditions: S. cerevisiae cln2 rad14 strain, hits give high values
# Summary of the method: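 Growth of compound-exposed yeast (cln2 rad14 genotype) measured and expressed as inhibition relative to vehicle.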
# [11] = NCI Yeast Anticancer Drug Screen. Data for the bub3 strain (AID 167); conditions: S. cerevisiae bub3 mutant strain, hits give high values
# Summary of the method: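 In this screen, a yeast mutant lacking normal mitotic checkpoint function is challenged with compound. Relative growth versus vehicle gives the inhibition value.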
# [12] = NCI Yeast Anticancer Drug Screen. Data for the wt2 strain (AID 169);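 further: 0% = growth of vehicle-treated yeast cultures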; conditions: S. cerevisiae wt2 strain growth inhibition, hits give high values
# Summary of the method: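 Genetically defined yeast strains from a DNA-repair/cell-cycle panel were used. Compound-exposed yeast growth was measured, and the inhibition was calculated relative to vehicle treatment.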
# [13] = NCI Yeast Anticancer Drug Screen. Data for the sgs1 strain (AID 173);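 further: 0% = growth of vehicle-only control cultures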; conditions: S. cerevisiae sgs1 mutant, hits give high values
# Summary of the method: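 Relative growth inhibition, referenced to vehicle, was determined in a yeast strain with a defined alteration affecting DNA damage repair or cell cycle control after compound exposure.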
# [14] = NCI Yeast Anticancer Drug Screen. Data for the mlh1 rad18 strain (AID 175); conditions: S. cerevisiae mlh1 rad18 strain growth inhibition, hits give high values
# Summary of the method: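 In this whole-cell yeast screen, a strain with altered DNA damage repair is challenged with compound, and its growth is measured against matched vehicle-treated controls.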
# [15] = NCI Yeast Anticancer Drug Screen. Data for the rad18 strain (AID 177); conditions: S. cerevisiae rad18 mutant growth inhibition, hits give high values
# Summary of the method: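 Screen uses a yeast strain with a defined lesion in DNA damage repair; compound effect is read as loss of growth compared to untreated vehicle cultures.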
# [16] = at 5.0 µM (retest, dose inferred, filed as 0.5)
# [17] = at 50.0 µM (retest, dose inferred, filed as 5.0)
structure (smiles),measurement,setting,value
C[C@]12CC[C@H](O)CC1=CC[C@@H]1C2CC[C@]2(C)C(=O)NC(=O)CC12 (stereo partly drawn),growth inhibition,[1]; at 1.2 µM,-27%
same,growth inhibition,[1]; at 3.7 µM,-23%
same,growth inhibition,[1]; at 11.0 µM,-17%
same,growth inhibition,[1]; at 33.0 µM,58%
same,growth inhibition,[1]; at 100.0 µM,85% (active)
same,growth inhibition,[2]; at 1.2 µM,-22%
same,growth inhibition,[2]; at 3.7 µM,-24%
same,growth inhibition,[2]; at 11.0 µM,-21%
same,growth inhibition,[2]; at 33.0 µM,55%
same,growth inhibition,[2]; at 100.0 µM,84% (active)
same,growth inhibition,[3]; at 1.2 µM,-33%
same,growth inhibition,[3]; at 3.7 µM,-19%
same,growth inhibition,[3]; at 11.0 µM,18%
same,growth inhibition,[3]; at 33.0 µM,74% (active)
same,growth inhibition,[3]; at 100.0 µM,93% (active)
same,growth inhibition,[4]; at 1.2 µM,-41%
same,growth inhibition,[4]; at 3.7 µM,-16%
same,growth inhibition,[4]; at 11.0 µM,79% (active)
same,growth inhibition,[4]; at 33.0 µM,94% (active)
same,growth inhibition,[4]; at 100.0 µM,96% (active)
same,growth inhibition,[5]; at 1.2 µM,-16%
same,growth inhibition,[5]; at 3.7 µM,-19%
same,growth inhibition,[5]; [16],-4%
same,growth inhibition,[5]; at 11.0 µM,-13%
same,growth inhibition,[5]; at 33.0 µM,53%
same,growth inhibition,[5]; [17],69%
same,growth inhibition,[5]; at 50.0 µM,82.4% (active)
same,growth inhibition,[5]; at 100.0 µM,88% (active)
same,growth inhibition,[6]; at 1.2 µM,-23%
same,growth inhibition,[6]; at 3.7 µM,-24%
same,growth inhibition,[6]; [16],-39%
same,growth inhibition,[6]; at 11.0 µM,-27%
same,growth inhibition,[6]; at 33.0 µM,14%
same,growth inhibition,[6]; [17],82% (active)
same,growth inhibition,[6]; at 50.0 µM,77.9% (active)
same,growth inhibition,[6]; at 100.0 µM,83% (active)
same,growth inhibition,[7]; at 1.2 µM,-50%
same,growth inhibition,[7]; at 3.7 µM,-50%
same,growth inhibition,[7]; at 11.0 µM,-38%
same,growth inhibition,[7]; at 33.0 µM,64%
same,growth inhibition,[7]; at 100.0 µM,87% (active)
same,growth inhibition,[8]; [16],33%
same,growth inhibition,[8]; [17],94% (active)
same,growth inhibition,[8]; at 50.0 µM,91.8% (active)
same,growth inhibition,[9]; at 1.2 µM,-36%
same,growth inhibition,[9]; at 3.7 µM,-45%
same,growth inhibition,[9]; at 11.0 µM,-48%
same,growth inhibition,[9]; at 33.0 µM,67%
same,growth inhibition,[9]; at 100.0 µM,91% (active)
same,growth inhibition,[10]; [16],1%
same,growth inhibition,[10]; [17],80% (active)
same,growth inhibition,[10]; at 50.0 µM,84.7% (active)
same,growth inhibition,[11]; at 1.2 µM,-23%
same,growth inhibition,[11]; at 3.7 µM,-15%
same,growth inhibition,[11]; [16],-4%
same,growth inhibition,[11]; at 11.0 µM,-12%
same,growth inhibition,[11]; at 33.0 µM,60%
same,growth inhibition,[11]; [17],90% (active)
same,growth inhibition,[11]; at 50.0 µM,80% (active)
same,growth inhibition,[11]; at 100.0 µM,86% (active)
same,growth inhibition,[12]; at 1.2 µM,-14%
same,growth inhibition,[12]; at 3.7 µM,27%
same,growth inhibition,[12]; at 11.0 µM,78% (active)
same,growth inhibition,[12]; at 33.0 µM,94% (active)
same,growth inhibition,[12]; at 100.0 µM,97% (active)
same,growth inhibition,[13]; at 1.2 µM,17%
same,growth inhibition,[13]; at 3.7 µM,45%
same,growth inhibition,[13]; at 11.0 µM,90% (active)
same,growth inhibition,[13]; at 33.0 µM,96% (active)
same,growth inhibition,[13]; at 100.0 µM,97% (active)
same,growth inhibition,[14]; [16],-25%
same,growth inhibition,[14]; [17],82% (active)
same,growth inhibition,[14]; at 50.0 µM,70.3% (active)
same,growth inhibition,[15]; at 1.2 µM,-27%
same,growth inhibition,[15]; at 3.7 µM,-29%
same,growth inhibition,[15]; at 11.0 µM,-23%
same,growth inhibition,[15]; at 33.0 µM,77% (active)
same,growth inhibition,[15]; at 100.0 µM,92% (active)
